By inhibition is commonly meant the relative decrease from the control value, in per cent.

The assay has as its target Glucose transporter (Leishmania mexicana) (UniProt O61059). The assay can be described thus: ST_JUDE_LEISH: Cytotoxicity at 2uM final concentration against transgenic Leishmania Mexicana promastigotes LmGT2 that are glucose transport deficient and complemented with the L. Mexicana glucose transporter 2. Activity is measured by DNA content using SYBR green in vitro. The class given is functional.
Turning to `Cc1nc(N)nc(N)c1OCc1cccc2c1ccc1ccccc12`, the inhibition is 2.84%. With `O=S(=O)(Nc1cc2c(cc1OCCCN1CCCCC1)CCNCC2)c1ccc(-c2ccc(Cl)cc2)cc1` the figure was -0.37%. To `c1ccc(CNc2nc(NCCN3CCCCC3)nc3ccccc23)cc1` belongs 4.27%.

Regarding `CC(C)(C)c1cc(C(=O)N2CCN(c3ncccc3C(F)(F)F)CC2)n(Cc2ccccc2)n1`, the inhibition came out at 4.37%. `O=C(/C=C/c1ccc(Cl)c(Cl)c1)NCCC(CN1CCC(c2c[nH]c3ccccc23)CC1)c1ccccc1` (stereo not given): the inhibition worked out at 0.88%.

With `CC(=O)c1cccc(NC(=O)C2c3ccccc3C(=O)N(CC(C)C)C2c2cccs2)c1` (stereo not given), the inhibition worked out at 0.19%. To `COc1ccc2nccc([C@@H](O)CN3CCC(NCc4cc5cc(OC(F)(F)F)ccc5[nH]4)CC3)c2c1` belongs 3.79%; to `Cc1csc(-c2ncc(OC[C@@H](N)Cc3ccccc3)cc2-c2ccc3[nH]nc(C)c3c2)c1`, -0.58%; to `Fc1ccc2[nH]c(-c3ccc(-c4ccc(CN5CCCCC5)cc4)cc3)nc2c1`, 5.34%.

As to `CN(C(=O)Cc1ccc(Cl)cc1)C1CCN(CCCCCNC(=O)/C=C/c2ccc(Cl)c(Cl)c2)CC1`, the inhibition is 1.99%. Turning to `O=[N+]([O-])c1ccccc1C=NN=c1c2c([nH]c3ccccc13)CCCC2`, the inhibition was found to be 12%. For `COc1cc2ncnc(Nc3ccc(OCc4ccccc4Br)c(OC)c3)c2cc1OC`, the inhibition was -0.16%. To `OCC1CCN(Cc2ccc(-c3ccc(-c4nc5ccccc5[nH]4)cc3)cc2)CC1` belongs 5.45%; to `Cc1[nH]cnc1CSCCNC(=N)NCCCCCCCCNC(=N)NCCSCc1nc[nH]c1C`, -0.05%. As for `COCCOc1ccc(Nc2nccc(-c3c(-c4cccc(NC(=O)c5c(F)cccc5F)c4)nn4ccccc34)n2)cc1F`, the inhibition is 1.25%.

On to `CCCCNC(=N)c1ccc(OCCCCCOc2ccc(C(=N)NCCCC)cc2)cc1`, for which the inhibition is -0.11%.

With `O=C(C=Cc1ccc(Cl)c(Cl)c1)NCCCCCN1CCCC(CCCNC(=O)/C=C/c2ccccc2)C1` (stereo not given), the inhibition is 3.82%. To `O=C(Nc1cccc(-c2cccc(CN3CCCC3)c2)c1)c1cccc(Cl)c1` belongs 4.9%; to `CN1CC=C(c2csc3ccc(NC(=O)Nc4ccc(-c5ccncc5)c5ccccc45)cc23)CC1`, -1.21%; to `CCCC(C)NC(=O)[C@H](CC1CCCCC1)NC(=O)c1ccc(O)c(-c2cccc(C(F)(F)F)c2)c1` (stereo not given in full), 0.42%. To `COc1ccc(NC(=O)/C=C/c2ccccc2Cl)cc1OCCN1CCC(O)(c2ccc(Cl)c(C(F)(F)F)c2)CC1` belongs 7.73%; to `CN(C)CCCOc1ccc(CNCc2cccc(Oc3ccc(Cl)cc3)c2)cc1`, 3.82%; to `C#CCOc1ccc2ccccc2c1CNCCCCCCNCc1c(OCC#C)ccc2ccccc12`, 0.87%. To `Cc1ccc2[nH]c(C)cc(=NN=Cc3cccc(Cl)c3)c2c1` belongs 2.31%. Turning to `CCCC(CNCc1cccc(SC(F)(F)F)c1)CNc1cc(=O)c2ccccc2[nH]1` (stereo not given), the inhibition was determined as 3.17%. With `CCCCc1cc(NCc2ccncc2)nc(Nc2ccc(OC)cc2)n1`, the inhibition came to 3.3%. With `COc1ccc(Oc2ccc(-c3c(C)[nH]c(C)c(Cl)c3=O)cc2)cc1`, the inhibition turned out to be 2.72%. To `Nc1nc2c(ncn2OC[C@H](CO)OCP(=O)(O)O)c(=O)[nH]1` belongs -1.85%; to `COc1cc(Br)c(NC(=O)Nc2ccc(C(F)(F)F)c(O[C@@H]3CCN(C)C3)c2)cc1OC`, 1.55%; to `CCOc1cc(-c2nnc3[nH]c(=O)n(C)c(=O)c3n2)ccc1OC(C)C`, -1.04%. With `N=C(N)NN=CC(=O)Nc1ccc(C(F)(F)F)cc1` the figure was 3.39%; with `O=C(N/C=N/c1cc([N+](=O)[O-])c(-c2ccncc2)n1-c1ccccc1)c1cccc(O)c1`, 0.38%. Regarding `COc1cc(C=NNc2ccnc3cc(Cl)ccc23)ccc1O`, the inhibition stood at 3.46%. To `COc1cc(C)nc2ccc(NC(=O)Nc3ccc([N+](=O)[O-])cc3C)cc12` belongs 3.97%; to `Cc1ccc(O)cc1Nc1ccnc2cc(-c3csc(CN4CCN(C)CC4)n3)ccc12`, 5.57%; to `CCOc1cc(C=Cc2nc(O)c3ccccc3n2)cc(Cl)c1O`, 2.7%. To `Cc1cc2ncc(C(N)=O)c(Nc3ccc(N4CCOCC4)cc3)c2cc1S(C)(=O)=O` belongs 5.19%. With `COc1cccc(-c2ccc3ccnc(N)c3c2)c1` the figure was 2.03%; with `N=C(NCc1ccc(O)cc1)Nc1nc(-c2ccc(OCCCn3ccnc3)cc2)cs1`, -3.09%; with `CCCCCCCCCc1c(C)[nH]c2ccccc2c1=O`, 2.28%.

These data come from ChEMBL document CHEMBL3433997, “St. Jude Leishmania screening dataset” (2016).
